Bioassay records as filed in PubChem BioAssay.
TDP43 rescue: inhibitors of TDP-43 toxicity in yeast. Potency, µM (doses to about 46.1 µM), for the others: at the highest dose growth rescue (activation), hits mostly activators. TDP-43 expressing yeast growth rescue, BacTiter-Glo, 24 h. 410,000 tested, 1.8% active; also: % of control where 0% means no effect; nearly all actives have a fitted effect of over 50% in size
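Cell-based yeast growth screen: TDP-43 expression induced in galactose, inoculum OD600=0.02 after raffinose pregrowth to mid-log. Read-out BacTiter-Glo luminescence at 24 hr, 30 deg C; inhibition of toxicity seen as signal increase.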
Abeta rescue: restores growth of yeast expressing A-beta42 peptide; yeast expressing A-beta42, growth rescue, OD600, 48 h; response scale: 0% DMSO, 100% iron-clioquinol control; Potency, µM (highest dose often 46.1 µM), usual class: activators; 410,000 tested, 0.063% active; also: nearly all actives have a fitted effect of over 55% in size
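Yeast A-beta toxicity model in growth medium with pinned compounds, 48 h at 30 C; growth read as absorbance at 600 nm. Normalized to FeCl3/clioquinol equimolar mix (positive) and DMSO (negative).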
aSyn rescue: inhibitors of alpha-synuclein toxicity in yeast; Yeast expressing alpha-synuclein, growth rescue, BacTiter-Glo, 24 h; Potency, µM (titrated, usually from 46.1 µM), without a hit: at the top dose growth rescue (activation), usual class: activators; 370,000 tested, 0.14% active; AID 652106; also: % of control where 0% means no effect; nearly all actives have a fitted effect of over 65% in size
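Readout is rescue of growth in alpha-synuclein-expressing yeast, so inhibitors of toxicity appear as activators. Growth after 24 hr at 30 deg C in galactose medium is quantified by luminescence.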
Mito fusion yeast: inhibitors of mitochondrial division or activators of mitochondrial fusion; S. cerevisiae fusion-defective mutant growth rescue, CellTiterGlo 48 h; Potency, µM (series often up to 46.1 µM), inactives show at the highest dose growth rescue (activation), actives largely listed as activators; 320,000 tested, 0.23% active; AID 485298; also: % of control where 0% means no effect; nearly all actives have a fitted effect of over 45% in size
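Growth-rescue viability read-out: after 48 h at the non-permissive 37C in glycerol/ethanol YPEG, yeast mitochondrial fusion mutants are measured by CellTiterGlo luminescence; compounds (23 nl pinned per well) restoring growth score as division inhibitors or fusion activators.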
FUS suppressor: FUS proteinopathy suppression in yeast | S. cerevisiae FUS-expressing, growth rescue, OD600, 24 h | Potency, µM (series often up to 76.6 µM), most hits filed as activators | 390,000 tested, 0.24% active;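 also: plate controls were DMSO vehicle for no effect and reference control for full effect; nearly all actives have a fitted effect of over 55% in size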
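Absorbance at 600 nm, taken 24hr after compound addition, measured rescue of FUS-yeast growth at 30C. Induction used 2% galactose with seeding at OD 0.005. Controls: CP55940 from 92uM final, DMSO only.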
Numbers without * were called inactive; i = inactive; ? = inconclusive; / = not tested or not shown. Only some compounds are listed: those with a hit (about 2.2% of all), similar ones and a draw of the others. Calls follow the shape of the dose curve; as a rule, active = well fitted curve in the direction sought with a large enough effect; inconclusive = small, poorly fitted or top-dose-only effect, or another doubt; inactive = no such curve, though single readings can be large; an effect the other way counts as inactive or inconclusive. Potency is read from the fitted curve at half-maximal effect.

SMILES	TDP43 rescue	Abeta rescue	aSyn rescue	Mito fusion yeast	FUS suppressor
CSc1nnc2c3cc(F)ccc3n(C)c2n1	6.3µM*	i	2.8µM*	-3%	i
COc1cc(NC(=O)c2cccc3c(-c4cccnc4)coc23)cc(OC)c1OC	16%	i	0%	/	i
Cc1cc(C(=O)N/N=C/c2ccc(OCc3ccccc3)cc2)c(C)o1	13µM*	?	2%	0%	i
CC(=O)c1sc2nc(C)c3c(c2c1N)CCCC3	13µM*	i	18µM*	-6%	i
CC1=C(C(=O)N(C(C)C)C(C)C)CC(CC(=O)NCc2cccc3ccccc23)C(=O)N1Cc1ccc(C(C)(C)C)cc1 (stereo not drawn)	5%	i	?	/	6.3µM*
Cc1ccc(C(=O)O/N=C(\N)c2cccc([N+](=O)[O-])c2)cc1	10µM*	i	-13%	-2%	i
COc1ccc2c(c1)OC[C@H]1[C@H]2N2C(=O)c3ccc(C)cc3NC(=O)[C@@]2(C)[C@H]1c1ccccc1	1%	i	-1%	/	?
COc1ccc(CCNC(=O)c2ccc3c(c2)N(Cc2ccc(F)cc2)C(=O)c2ccccc2S3(=O)=O)cc1OC	-8%	i	/	/	?
CC1(Cc2ccccc2Cl)C(=O)Nc2c(Cl)cccc21 (stereo not drawn)	?	i	3.5µM*	/	i
N#C/C(=C\c1ccc(-c2cc(Cl)ccc2Cl)o1)C(=O)Nc1cccc2ncccc12	/	/	2%	-57%	/
CCc1ccccc1Nc1nc2ccccc2c2nncn12	18µM*	i	/	/	i
O=C(Nc1nnc(-c2ccco2)o1)c1ccc2ccccc2c1	-4%	?	12%	13µM*	/
CCCn1c(C)cc(C(=O)COc2ccc(-c3nnco3)cc2)c1C	28µM*	i	11%	2%	i
CC(C)=CCC[C@](C)(O[C@@H]1O[C@H](CO[C@@H]2OC[C@H](O[C@@H]3OC[C@@H](O)[C@H](O)[C@H]3O)[C@H](O)[C@H]2O)[C@@H](O)[C@H](O)[C@H]1O)C1CC[C@]2(C)C1[C@H](O)CC1[C@@]3(C)CC[C@H](O)C(C)(C)C3[C@@H](O)C[C@]12C (stereo partly drawn)	5%	i	0%	/	i
CCCCCCCn1c(NC(=O)CC)nc2ccccc21	?	22µM*	?	12%	i
CC(C)CC1Nc2ncnc(N3CCOCC3)c2N(Cc2ccc(Br)cc2)C1=O (stereo not drawn)	4%	i	1%	8%	i
CCCOc1ccc(F)cc1-c1cc(C(=O)Nc2ccc(OC)c(OC)c2)[nH]n1	?	i	1%	/	?
Cc1nnc(N2C(=O)c3cccc4c([N+](=O)[O-])ccc(c34)C2=O)s1	13µM*	i	-2%	-11%	i
Cc1ccc(NCc2cccn2-c2nnc(N3CCC(C(=O)NCc4ccc(F)cc4)CC3)s2)cc1	-20%	?	/	/	?
Cc1ccc([C@@H]2CC=C(C(=O)O)[C@H](c3ccc(F)cc3)N2S(=O)(=O)c2ccccc2C)cc1	28µM*	i	-7%	/	i
COc1cccc(-c2nc(N3CC(C)CC(C)C3)c3ccccc3n2)c1O (stereo not drawn)	13µM*	i	7%	9%	i
COc1ccc(NC(=O)NCc2ccncc2)c(OC)c1	-15%	i	/	4%	i
Cc1cc2c(cc1C)C(c1cccc([N+](=O)[O-])c1)CC(=O)N2 (stereo not drawn)	7%	i	19%	24%	i
O=C(CSc1nc(-c2ccccc2)c(-c2ccccc2)o1)N1CCCCC1	0%	i	-20%	/	?
CCCn1nc(C(=O)N2CCN(S(=O)(=O)c3ccc(C)c(C)c3)CC2)c2ccccc2c1=O	35µM*	i	-40%	16%	?
COc1ccccc1OCCn1c(C(C)Oc2ccccc2)nc2ccccc21 (stereo not drawn)	23%	?	/	/	?
CCCCNC(=O)N1CCN(C(c2ccccc2)c2ccccc2)CC1	-4%	i	-2%	18µM*	i
O=C(O)c1cc2[nH]c3c(c2cc1Cl)CCCC3	/	i	20µM*	-2%	i
CCc1c(C)nc(SCc2nc(-c3ccccc3C)no2)[nH]c1=O	12%	i	/	/	i
Cc1ccc(CC(=O)NCc2nc(-c3cccc(C)c3)no2)cc1	18µM*	i	/	/	i
